# Reference: PubChem BioAssay (NCATS)
# Records with an inconclusive call do not appear. Entries that show only a call come without a potency. The source made the active and inactive calls. Unless noted, calls follow the shape of the dose curve; as a rule, active = well fitted curve in the direction sought with a large enough effect; inconclusive = small, poorly fitted or top-dose-only effect, or another doubt; inactive = no such curve, though single readings can be large; an effect the other way counts as inactive or inconclusive.
# Columns and labels:
# [1] = AP1 Signaling Pathway (AID 357; active = well fitted curve in either direction with a large enough effect, not every such curve was filed as active;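 also: ME-180 reporter cells stimulated with EGF at its EC50 level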)
# Procedure, shortened: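 Beta-lactamase reporter under AP-1 response element, ME-180 background. Stimulus: EC50 EGF. Compound exposure 5 h, 37 °C. Detection: CCF4, 2.5 h RT, 460/530 nm. Values: AC50 from titration.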
# [2] = biological target: Cytochrome P450 1A2 (Homo sapiens) (UniProt P05177); test: p450-cyp1a2 (AID 410; calls by dose curve; also: potency is read from the fitted curve at half-maximal effect)
# Procedure, shortened: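 Human CYP1A2 (20nM) demethylated Luciferin-ME at its Km (100uM) in 100mM KPO4. After 10 min compound preincubation, NADPH regeneration ran the reaction 60 min at room temperature. Luciferin was read by luminescence, normalized to 57 uM furafylline.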
# [3] = NFAT Signaling Pathway (AID 444; active = well fitted curve in either direction with a large enough effect, not every such curve was filed as active;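 also: carbachol stimulus at about its EC50 of 1 µM final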); settings: Jurkat NFAT-bla M1, carbachol, beta-lactamase ratio, 5 h; at 17.2 µM (top of the series) unless noted
# Procedure, shortened: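 Jurkat cells carrying an NFAT-driven β-lactamase reporter and co-transfected muscarinic M1 receptor were treated with compound plus carbachol (1 uM final, an EC50 level) for 5 h at 37 °C. CCF4 loading followed for 1 h at RT; 460/530 nm ratio gave %activity.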
# [4] = Stat Signaling Pathway (AID 446; active = well fitted curve in either direction with a large enough effect, not every such curve was filed as active;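 also: ME-180 cervical cancer cells given 40 pM IL-6 alongside compound; SIE-controlled beta-lactamase reporter measured as 460/530 nm FRET emission ratio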)
# Procedure, shortened: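 ME-180 cells carrying a SIE-driven beta-lactamase reporter are stimulated with 40 pM IL-6 for 5 h at 37C in the presence of compound. The 460/530 nm FRET substrate ratio is read after 2.5 h at RT. Data are normalised to 300 pM IL-6 and to 125 nM JAK inhibitor controls.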
# [5] = biological target: Glucocorticoid receptor (Homo sapiens) (UniProt P04150); test: GR-GFP Redistribution (AID 450;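 active = compounds whose dose series gives a full or clear partial fitted curve of increased nuclear translocation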; also: potency is read from the fitted curve at half-maximal effect); settings: U2OS GR-GFP nuclear translocation, laser cytometry, 2 h
# [6] = biological target: Glucocorticoid receptor (Homo sapiens) (UniProt P04150); test: GR-EFC Redistribution (AID 451; calls by dose curve; also: potency is read from the fitted curve at half-maximal effect); settings: CHO-K1 GR-EFC translocation, beta-gal luminescence, 2 h
# Procedure, shortened: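 CHO-K1 cells stably expressing nuclear-localized β-gal enzyme acceptor and GR fused C-terminally to the enzyme donor fragment; ligand-driven nuclear translocation restores β-gal by complementation. Compounds titrated up to 46 uM final, 2 h at 37 °C; luminescence read.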
# [7] = biological target: Mitogen-activated protein kinase 10 (Mus musculus) (UniProt Q61831); test: JNK3 AlphaScreen Assay (AID 530; active = well fitted curve in either direction with a large enough effect, not every such curve was filed as active;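 also: kinase came from lysate of stimulated human HepG2 cells; signal reports phosphorylation of biotinylated GST-cJun 1-79 at Ser73 with 10 µM ATP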)
# Procedure, shortened: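 JNK3 came from HepG2 lysates pre-activated with IL-1beta and TNF-alpha and phosphorylated biotinylated GST-cJun (1-79) at 10 uM ATP, pH 7.6, room temperature. Compounds were titrated. AlphaScreen signal used anti-phospho-cJun (Ser73) antibody.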
# [8] = biological target: 3',5'-cyclic-AMP phosphodiesterase 4B (Homo sapiens) (UniProt Q07343); test: qHTS Assay for Inhibitors of PDE-IV (AID 607; active = well fitted activation curve with a large enough effect in the main read-out, with a control signal flat, not every such curve was filed as active)
# Procedure, shortened: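 HEK293 ACTOne cells with CNG channel (1000/well), endogenous PDE4; membrane potential dye, compounds up to 22.9 uM final. Fluorescence Ex 535/Em 590; RO 20-1724 (100 uM final) as reference.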
# [9] = qHTS Assay for Lipid Storage Modulators (AID 1519; calls by dose curve); settings: Drosophila S3 cells, BODIPY lipid droplet/cell ratio, laser cytometry, cells loaded with oleic acid; for activity change, negative = inhibition: at 25.7 µM (top of the series)
# Procedure, shortened: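 Cells seeded at 5,000 per well were treated with compounds over a concentration series and loaded with oleic acid (400 uM, as added). Lipid droplet fluorescence (488 nm excitation, 500-530 nm channel) was read by laser-scanning cytometry and normalized to 20 uM Triacsin C.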
# [10] = biological target: ATP-dependent 6-phosphofructokinase (Trypanosoma brucei brucei) (UniProt O15648); test: qHTS Assay to Find Inhibitors of T. brucei phosphofructokinase: hit validation (AID 492961);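 also: luminescence reports ADP formed as PFK phosphorylates fructose-6-phosphate with ATP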
# Procedure, shortened: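 Reaction: 0.1 M triethanolamine pH 8.0, 5 mM MgCl2, F6P 0.5 mM, ATP 0.1 mM, PFK 1.25 nM, 45 min RT. Read-out: ADP-Glo luminescence. Analysis: concentration-response fits, classed by r2 and efficacy.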
# [11] = biological target: Luciferin 4-monooxygenase (Photinus pyralis) (UniProt P08659); test: Biochemical firefly luciferase enzyme assay for NPC (AID 624030);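 also: purified P. pyralis luciferase at 10 nM with luciferin and ATP substrate; nearly all actives have a fitted effect of over 70% in size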
# Procedure, shortened: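 Counter-screen for direct inhibition of the luciferase enzyme by approved-drug library compounds, run at 10 nM enzyme in 50 mM Tris acetate (final). Luminescence was read within 5 min of enzyme-buffer addition and normalized to PTC124 versus DMSO (0%).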
# [12] = S16 Schwann cell PMP22 intronic element firefly luciferase assay (AID 624032); also: nearly all actives have a fitted effect of over 30% in size; also: potency is read from the fitted curve at half-maximal effect
# Procedure, shortened: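 Rat S16 Schwann cells stably carrying a PMP22 intronic element-driven Fluc reporter were seeded overnight, then exposed to compounds for 24 h at 37 °C. Luminescence was normalized to PTC124 (positive control) and DMSO (0% activity).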
# [13] = qHTS profiling for inhibitors of Plasmodium falciparum proliferation (AID 504749); also: nearly all actives have a fitted effect of over 60% in size; settings: P. falciparum in erythrocytes, SYBR Green DNA, 72 h, at 12.8 µM (top of the series)
# Procedure, shortened: (§1)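 P. falciparum-infected erythrocytes (0.3% parasitemia, 2.5% hematocrit final) were exposed to compounds for 72 h at 37 C in 5% CO2, then lysed with SYBR Green buffer overnight at room temperature; parasite DNA fluorescence was normalized to artemisinin and DMSO controls.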
# [14] = tested on: CP191; test: as above; settings: P. falciparum in erythrocytes, SYBR Green DNA, 72 h; series mostly up to 12.8 µM
# Procedure, shortened: as §1
# [15] = tested on: CP217; test: as above; settings: P. falciparum in erythrocytes, SYBR Green DNA, 72 h; series mostly up to 12.8 µM
# Procedure, shortened: as §1
# [16] = tested on: CP250; test: as above; settings: P. falciparum in erythrocytes, SYBR Green DNA, 72 h; series mostly up to 12.8 µM
# Procedure, shortened: as §1
# [17] = tested on: CP256; test: as above; settings: P. falciparum in erythrocytes, SYBR Green DNA, 72 h; series mostly up to 12.8 µM
# Procedure, shortened: as §1
# [18] = tested on: FAB9; test: as above; settings: P. falciparum in erythrocytes, SYBR Green DNA, 72 h; series mostly up to 12.8 µM
# Procedure, shortened: as §1
# [19] = tested on: JCK; test: as above; settings: P. falciparum in erythrocytes, SYBR Green DNA, 72 h; series mostly up to 12.8 µM
# Procedure, shortened: as §1
# [20] = biological target: Ubiquitin carboxyl-terminal hydrolase 1 (Homo sapiens) (UniProt O94782); test: Inhibitors of USP1/UAF1: Pilot qHTS (AID 504865);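 also: rhodamine fluorescence freed from ubiquitin-rhodamine substrate followed over time; top concentration of the series differs between compounds; nearly all actives have a fitted effect of over 35% in size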
# Procedure, shortened: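 Deubiquitinase activity followed as kinetic rhodamine fluorescence release from 150 nM Ub-Rho. 1 nM USP1/UAF1 with compound, after 15 min room-temperature preincubation, in HEPES pH 7.8 buffer containing TCEP, EDTA, BSA and Tween-20.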
# [21] = measured here: cell count channel max response
# [22] = measured here: lipid channel max response
# Luciferin 4-monooxygenase (Photinus pyralis), sequence (P08659 whole entry, looked up): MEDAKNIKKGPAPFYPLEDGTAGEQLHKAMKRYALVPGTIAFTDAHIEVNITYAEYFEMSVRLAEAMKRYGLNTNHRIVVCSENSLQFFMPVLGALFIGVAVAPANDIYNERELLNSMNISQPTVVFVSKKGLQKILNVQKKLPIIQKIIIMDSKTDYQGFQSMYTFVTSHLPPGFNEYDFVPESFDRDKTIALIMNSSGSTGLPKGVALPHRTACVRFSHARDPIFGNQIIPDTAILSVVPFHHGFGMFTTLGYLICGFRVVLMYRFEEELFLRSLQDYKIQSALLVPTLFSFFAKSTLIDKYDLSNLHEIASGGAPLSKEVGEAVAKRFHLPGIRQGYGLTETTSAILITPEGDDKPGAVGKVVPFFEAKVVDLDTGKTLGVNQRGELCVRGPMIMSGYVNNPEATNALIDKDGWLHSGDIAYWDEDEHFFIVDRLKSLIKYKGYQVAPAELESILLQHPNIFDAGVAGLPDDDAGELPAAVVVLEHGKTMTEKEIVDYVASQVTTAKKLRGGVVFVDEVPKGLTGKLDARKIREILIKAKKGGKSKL
# Glucocorticoid receptor (Homo sapiens), sequence (P04150 whole entry, looked up, the tested form may be a part): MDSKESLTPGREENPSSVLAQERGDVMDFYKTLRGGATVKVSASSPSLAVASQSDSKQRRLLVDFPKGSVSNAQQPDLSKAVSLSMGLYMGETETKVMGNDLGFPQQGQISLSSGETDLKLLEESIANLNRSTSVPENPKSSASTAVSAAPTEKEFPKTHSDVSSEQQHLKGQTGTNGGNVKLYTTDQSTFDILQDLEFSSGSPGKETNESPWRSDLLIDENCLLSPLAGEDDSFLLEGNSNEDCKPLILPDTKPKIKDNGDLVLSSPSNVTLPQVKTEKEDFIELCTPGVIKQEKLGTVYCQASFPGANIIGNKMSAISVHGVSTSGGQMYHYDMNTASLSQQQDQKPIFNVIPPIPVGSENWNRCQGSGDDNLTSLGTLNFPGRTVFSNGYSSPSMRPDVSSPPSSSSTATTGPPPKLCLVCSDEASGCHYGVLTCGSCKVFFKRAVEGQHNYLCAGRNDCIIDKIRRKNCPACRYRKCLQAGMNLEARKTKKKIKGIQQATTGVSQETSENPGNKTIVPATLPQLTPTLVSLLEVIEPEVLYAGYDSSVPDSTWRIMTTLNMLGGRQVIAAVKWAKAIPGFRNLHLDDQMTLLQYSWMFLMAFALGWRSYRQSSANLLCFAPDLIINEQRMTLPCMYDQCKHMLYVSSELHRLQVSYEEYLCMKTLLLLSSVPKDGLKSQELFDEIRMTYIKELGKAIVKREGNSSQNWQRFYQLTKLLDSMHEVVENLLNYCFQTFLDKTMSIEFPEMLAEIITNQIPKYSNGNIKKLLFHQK
# 3',5'-cyclic-AMP phosphodiesterase 4B (Homo sapiens), sequence (Q07343 whole entry, looked up): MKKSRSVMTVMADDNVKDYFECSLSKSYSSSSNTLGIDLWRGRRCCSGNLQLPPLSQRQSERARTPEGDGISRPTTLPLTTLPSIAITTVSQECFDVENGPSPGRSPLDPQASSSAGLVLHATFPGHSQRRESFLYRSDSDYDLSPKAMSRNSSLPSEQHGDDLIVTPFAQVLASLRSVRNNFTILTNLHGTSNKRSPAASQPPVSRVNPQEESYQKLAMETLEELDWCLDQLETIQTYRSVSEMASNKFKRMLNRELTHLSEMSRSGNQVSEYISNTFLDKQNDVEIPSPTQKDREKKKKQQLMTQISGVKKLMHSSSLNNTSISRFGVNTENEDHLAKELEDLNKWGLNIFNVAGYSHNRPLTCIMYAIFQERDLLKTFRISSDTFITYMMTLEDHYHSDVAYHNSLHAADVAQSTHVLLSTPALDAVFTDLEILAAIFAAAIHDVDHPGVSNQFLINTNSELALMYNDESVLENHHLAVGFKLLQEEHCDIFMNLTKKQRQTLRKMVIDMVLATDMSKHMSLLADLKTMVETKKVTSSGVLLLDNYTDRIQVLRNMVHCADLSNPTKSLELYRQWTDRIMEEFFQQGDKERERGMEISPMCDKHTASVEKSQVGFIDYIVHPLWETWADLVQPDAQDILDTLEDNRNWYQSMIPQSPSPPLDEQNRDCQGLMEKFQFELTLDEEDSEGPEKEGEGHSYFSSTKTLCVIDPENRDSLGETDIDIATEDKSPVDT
# ATP-dependent 6-phosphofructokinase (Trypanosoma brucei brucei), sequence (O15648 whole entry, looked up): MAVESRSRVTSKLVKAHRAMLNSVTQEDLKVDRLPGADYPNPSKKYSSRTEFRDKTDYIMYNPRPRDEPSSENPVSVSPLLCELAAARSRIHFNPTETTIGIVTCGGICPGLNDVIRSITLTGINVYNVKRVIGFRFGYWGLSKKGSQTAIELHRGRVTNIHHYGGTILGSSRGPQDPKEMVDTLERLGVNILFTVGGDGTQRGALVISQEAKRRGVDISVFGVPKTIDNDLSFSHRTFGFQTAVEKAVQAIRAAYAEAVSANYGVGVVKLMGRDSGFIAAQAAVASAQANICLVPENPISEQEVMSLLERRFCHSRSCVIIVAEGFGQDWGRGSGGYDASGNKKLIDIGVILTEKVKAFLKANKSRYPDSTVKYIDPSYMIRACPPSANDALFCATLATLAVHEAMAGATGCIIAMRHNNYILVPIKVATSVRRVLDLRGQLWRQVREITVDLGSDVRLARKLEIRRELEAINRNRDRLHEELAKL
# Ubiquitin carboxyl-terminal hydrolase 1 (Homo sapiens), sequence (O94782 whole entry, looked up): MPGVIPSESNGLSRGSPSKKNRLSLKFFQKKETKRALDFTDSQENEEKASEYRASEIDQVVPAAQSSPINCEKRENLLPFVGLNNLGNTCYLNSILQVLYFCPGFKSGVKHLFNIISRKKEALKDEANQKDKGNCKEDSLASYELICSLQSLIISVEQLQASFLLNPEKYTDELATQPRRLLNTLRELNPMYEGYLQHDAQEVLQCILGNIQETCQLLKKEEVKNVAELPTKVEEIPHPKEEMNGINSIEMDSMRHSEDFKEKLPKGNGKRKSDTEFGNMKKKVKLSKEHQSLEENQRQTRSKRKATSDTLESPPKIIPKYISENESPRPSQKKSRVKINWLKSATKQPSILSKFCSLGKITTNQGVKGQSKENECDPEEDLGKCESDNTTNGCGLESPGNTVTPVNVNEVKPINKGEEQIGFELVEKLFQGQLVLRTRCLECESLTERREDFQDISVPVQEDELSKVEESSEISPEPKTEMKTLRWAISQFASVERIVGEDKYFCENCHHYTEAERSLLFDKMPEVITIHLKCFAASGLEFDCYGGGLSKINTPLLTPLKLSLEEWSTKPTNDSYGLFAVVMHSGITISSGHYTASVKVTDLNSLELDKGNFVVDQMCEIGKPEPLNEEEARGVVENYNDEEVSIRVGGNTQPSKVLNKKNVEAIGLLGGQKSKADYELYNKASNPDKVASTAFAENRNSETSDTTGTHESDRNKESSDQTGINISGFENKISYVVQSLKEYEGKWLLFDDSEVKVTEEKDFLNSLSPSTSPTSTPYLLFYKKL
# Cytochrome P450 1A2 (Homo sapiens), sequence (P05177 whole entry, looked up): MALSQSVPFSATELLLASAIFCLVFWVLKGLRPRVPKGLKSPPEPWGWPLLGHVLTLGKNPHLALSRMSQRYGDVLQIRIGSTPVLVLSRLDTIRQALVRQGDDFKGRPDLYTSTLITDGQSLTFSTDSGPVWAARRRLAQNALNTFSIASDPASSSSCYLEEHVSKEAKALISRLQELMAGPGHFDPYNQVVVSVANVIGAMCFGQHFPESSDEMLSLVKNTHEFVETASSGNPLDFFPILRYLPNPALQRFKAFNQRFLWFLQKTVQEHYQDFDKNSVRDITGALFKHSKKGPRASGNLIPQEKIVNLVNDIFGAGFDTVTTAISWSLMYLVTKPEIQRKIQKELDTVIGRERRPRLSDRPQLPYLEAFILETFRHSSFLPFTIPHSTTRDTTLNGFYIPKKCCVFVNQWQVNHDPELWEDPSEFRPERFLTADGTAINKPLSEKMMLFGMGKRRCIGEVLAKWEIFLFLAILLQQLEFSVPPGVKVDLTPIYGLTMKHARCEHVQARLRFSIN
smiles,measurement,setting,value
C[N+]12CCC(CC1)[C@@H](OC(=O)C(O)(c1ccccc1)c1ccccc1)C2,outcome,[1],inactive
same,Potency,[2],inactive
same,"activity change, negative = inhibition",[3],-57.3% (active)
same,outcome,[4],inactive
same,Potency,[5],> 20.6 µM (inactive)
same,Potency,[6],> 20.6 µM (inactive)
same,Potency,[7],inactive
same,outcome,[8],inactive
same,"activity change, negative = inhibition",[9],-3.29% (inactive)
same,max response,[9]; [21],-12.1%
same,max response,[9]; [22],-15%
same,outcome,[10],inactive
same,Potency,[11],inactive
same,Potency,[12],inactive
same,"activity, negative = inhibition",[13]; parasite line A,11.6% (inactive)
same,"activity, negative = inhibition",[13]; parasite line B,16% (inactive)
same,Potency,[14],inactive
same,Potency,[15],inactive
same,Potency,[16],inactive
same,Potency,[17],inactive
same,Potency,[18],inactive
same,Potency,[19],inactive
CN[C@@H]1[C@H](O[C@H]2[C@@H](O[C@@H]3[C@@H](O)[C@@H](O)[C@@H](N=C(N)N)[C@@H](O)[C@@H]3N=C(N)N)O[C@@H](C)[C@]2(O)CO)O[C@H](CO)[C@@H](O)[C@@H]1O,outcome,[1],inactive
same,Potency,[2],inactive
same,"activity change, negative = inhibition",[3],1.68% (inactive)
same,outcome,[4],inactive
same,Potency,[5],> 20.6 µM (inactive)
same,Potency,[6],> 20.6 µM (inactive)
same,Potency,[7],inactive
same,outcome,[8],inactive
same,"activity change, negative = inhibition",[9],-1.28% (inactive)
same,max response,[9]; [21],-9.77%
same,max response,[9]; [22],-12.5%
same,Potency,[20],inactive
CC[C@H](C)C(=O)O[C@@H]1C[C@H](C)C=C2C=C[C@H](C)[C@@H](CC[C@H]3C[C@@H](O)CC(=O)O3)[C@H]21,outcome,[1],inactive
same,Potency,[2],inactive
same,"activity change, negative = inhibition",[3],11.4% (inactive)
same,outcome,[4],inactive
same,Potency,[5],> 20.6 µM (inactive)
same,Potency,[6],> 20.6 µM (inactive)
same,Potency,[7],inactive
same,outcome,[8],inactive
same,"activity change, negative = inhibition",[9],-5.83% (inactive)
same,max response,[9]; [21],-1.87%
same,max response,[9]; [22],-8.58%
same,Potency,[20],inactive
Cc1ccccc1N1C(=O)c2cc(S(N)(=O)=O)c(Cl)cc2N[C@H]1C,outcome,[1],inactive
same,Potency,[2],inactive
same,"activity change, negative = inhibition",[3],1.02% (inactive)
same,outcome,[4],inactive
same,Potency,[5],> 20.6 µM (inactive)
same,Potency,[6],> 20.6 µM (inactive)
same,Potency,[7],inactive
same,outcome,[8],inactive
same,"activity change, negative = inhibition",[9],0.988% (inactive)
same,max response,[9]; [21],-3.14%
same,max response,[9]; [22],-3.66%
same,Potency,[20],inactive
CC[N+](CC)(CC)CC[C@](O)(c1ccccc1)C1CCCCC1,outcome,[1],inactive
same,Potency,[2],inactive
same,"activity change, negative = inhibition",[3],-68.8% (active)
same,outcome,[4],inactive
same,Potency,[5],> 20.6 µM (inactive)
same,Potency,[6],> 20.6 µM (inactive)
same,Potency,[7],inactive
same,outcome,[8],inactive
same,"activity change, negative = inhibition",[9],-1.33% (inactive)
same,max response,[9]; [21],-17.2%
same,max response,[9]; [22],-19.8%
same,outcome,[10],inactive
same,Potency,[20],inactive
same,Potency,[11],inactive
same,Potency,[12],inactive
same,"activity, negative = inhibition",[13]; parasite line B,-24.4% (inactive)
same,Potency,[14],inactive
same,Potency,[15],inactive
same,Potency,[16],inactive
same,Potency,[17],inactive
same,Potency,[19],inactive
C#C[C@@]1(O)CC[C@@H]2[C@@H]3CCC4=C(CCC(=O)C4)[C@H]3CC[C@]21C,outcome,[1],inactive
same,Potency,[2],12.6 µM (active)
same,"activity change, negative = inhibition",[3],-5.71% (inactive)
same,outcome,[4],inactive
same,outcome,[8],inactive
same,"activity change, negative = inhibition",[9],-0.658% (inactive)
same,max response,[9]; [21],-13%
same,max response,[9]; [22],-12.8%
same,outcome,[10],inactive
same,Potency,[20],inactive
same,Potency,[11],inactive
same,Potency,[12],3.89 µM (active)
